Assay [1] addresses Glucocorticoid receptor (Homo sapiens) (UniProt P04150). The assay is described as follows: qHTS assay for small molecule antagonists of glucocorticoid receptor signaling (AID 588533; active = well fitted inhibition curve with a large enough effect in the signal ratio, with a control signal flat, not every such curve was filed as active; the % refers to the signal ratio;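 also: cells stimulated with 2 nM dexamethasone as agonist; % is scaled to controls: 0 for no effect and ±100 for the full control effect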). The method, boiled down:
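Antagonist-mode qHTS: compound titrations added to GRE-bla HeLa cells, then dexamethasone 2 nM final; 18 h, 37 C. CCF4 FRET fluorescence normalized to dexamethasone and DMSO; IC50 from Hill fit.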

Assay [2] has as its target Peroxisome proliferator-activated receptor delta (Homo sapiens) (UniProt Q03181). The assay is described as follows: qHTS assay for small molecule agonists of peroxisome proliferator-activated receptor delta signaling (AID 588534; calls by dose curve;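 also: 0% = DMSO basal wells and 100% = positive control agonist at 10 µM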). The method, boiled down:
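Cell-based beta-lactamase reporter assay run in agonist mode: cells seeded and incubated 5 hrs at 37 C, compounds added and incubated 18 hrs at 37 C. CCF4 dye fluorescence read after 2 hrs at RT; EC50 and efficacy from Hill fits.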
In general terms: Quantitative high-throughput screening tests each substance at several concentrations.

A short description of assay [3]: qHTS assay for small molecule antagonists of peroxisome proliferator-activated receptor delta signaling (AID 588535; active = well fitted inhibition curve with a large enough effect in the signal ratio, with a control signal flat, not every such curve was filed as active; the % refers to the signal ratio;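 as to max response: cells co-treated with a PPAR-delta agonist as stimulator during compound exposure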). To be noted: HEK293T PPARd-UAS-bla, beta-lactamase FRET ratio, 18 h; 460 nm channel. The method in brief: (§1)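 GeneBLAzer PPAR-delta-UAS-bla HEK293T cells in medium with 2% charcoal/dextran FBS were preincubated 5 hrs at 37 C, then given compounds, incubated 18 hrs at 37 C, and read by CCF4 beta-lactamase fluorescence; IC50 from Hill fits.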

Assay [4] concerns the target Peroxisome proliferator-activated receptor delta (Homo sapiens) (UniProt Q03181). The assay is described as above. The method in brief: as §1
Assay [5] concerns the target Retinoic acid receptor RXR-alpha (Homo sapiens) (UniProt P19793). Put plainly: qHTS assay for small molecule agonists of retinoid X receptor alpha signaling (AID 588544; calls by dose curve;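 also: 0% = DMSO basal wells and 100% = reference agonist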).
For assay [6], the target named is Thyroid hormone receptor beta (Homo sapiens) (UniProt P10828). The assay is described as follows: qHTS assay for small molecule agonists of thyroid hormone receptor beta signaling (AID 588545; calls by dose curve). The method, boiled down: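 Agonist activity was read as beta-lactamase CCF4 fluorescence (405 ex, 460/530 em), scaled between DMSO (0%) and 10 nM T3 (100%), then Hill-fitted for EC50 and efficacy. HEK 293 TR-UAS-bla cells in 2% charcoal/dextran FBS medium were exposed 18 h at 37 C.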
Sequence of Thyroid hormone receptor beta (Homo sapiens) (P10828 whole entry, looked up): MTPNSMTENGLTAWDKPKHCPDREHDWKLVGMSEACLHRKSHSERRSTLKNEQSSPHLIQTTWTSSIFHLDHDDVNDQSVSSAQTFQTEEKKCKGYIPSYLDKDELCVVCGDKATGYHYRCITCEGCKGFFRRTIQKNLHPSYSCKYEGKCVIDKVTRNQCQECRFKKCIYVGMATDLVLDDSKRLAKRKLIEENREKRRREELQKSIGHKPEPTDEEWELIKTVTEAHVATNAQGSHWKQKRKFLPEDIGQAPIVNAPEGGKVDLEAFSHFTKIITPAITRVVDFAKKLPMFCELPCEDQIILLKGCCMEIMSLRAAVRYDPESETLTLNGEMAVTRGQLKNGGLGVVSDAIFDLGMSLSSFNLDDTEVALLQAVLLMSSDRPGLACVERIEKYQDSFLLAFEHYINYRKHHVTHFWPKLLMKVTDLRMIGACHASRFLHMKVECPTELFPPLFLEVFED

Assay [7] in a line: qHTS assay for small molecule antagonists of retinoid X receptor alpha signaling (AID 588546; active = well fitted inhibition curve with a large enough effect in the signal ratio, with a control signal flat, not every such curve was filed as active; the % refers to the signal ratio;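 also: cells stimulated with 9-cis-retinoic acid as agonist; % is scaled to controls: 0 for no effect and ±100 for the full control effect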). To be noted: HEK293T RXRa-UAS-bla, beta-lactamase ratio, antagonist mode; measured here: W530 green channel, cytotoxicity proxy. The method, boiled down: (§2)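 Beta-lactamase reporter inhibition, read as CCF4 fluorescence ratio (ex 405, em 460/530 nm) after 2 h at RT. HEK293T UAS-bla cells, 2500/well, were stimulated with 9-cis-RA at 500 or 100 nM final alongside test compound for 18 h at 37 C.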

Assay [8] addresses Retinoic acid receptor RXR-alpha (Homo sapiens) (UniProt P19793). The assay is described as above. To be noted: HEK293T RXRa-UAS-bla, beta-lactamase ratio, antagonist mode. The method, boiled down:
as §2

Assay [9] is described as follows: qHTS assay for small molecule activators of the p53 signaling pathway (AID 651743; active = well fitted activation curve with a large enough effect in the signal ratio, not every such curve was filed as active; the % refers to the signal ratio; also: series mostly up to about 92 µM; % of control where 0% means no effect). The note with it: HCT-116 p53RE-bla, beta-lactamase FRET ratio, 16 h; activation: stronger effect = higher value. The method, boiled down: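 p53RE-bla HCT-116 cells with a stably integrated beta-lactamase reporter under p53 response elements were plated, rested 5 hours at 37 C/5% CO2, then exposed to compounds in DMSO for 16 hours at 37 C. LiveBLAzer B/G FRET substrate was read after 2 hours at room temperature.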

Assay [10] is described as follows: qHTS assay for small molecule activators of the nuclear factor-kappa B (NF-kB) signaling pathway (AID 651749; active = well fitted activation curve with a large enough effect in the signal ratio; the % refers to the signal ratio; also: series mostly up to about 77 µM; % of control where 0% means no effect). The note with it: NF-kB-bla ME-180 cells, beta-lactamase FRET ratio, 16 h; activation: stronger effect = higher value. The method in brief: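 ME-180 cells stably carrying a beta-lactamase reporter under an NF-kB response element were exposed to compound or DMSO vehicle for 16 hr at 37C, 5% CO2. Pathway activation was read by FRET, since reporter expression disrupts FRET.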

Assay [11] can be described thus: qHTS assay for environmental chemicals that activate the Aryl hydrocarbon Receptor (AhR) signaling pathway (AID 651777). Also: nearly all actives have a fitted effect of over 15% in size. Also: potency is read from the fitted curve at half-maximal effect. As to activation: % of control where 0% means no effect. The note with it: 1A2-DRE human hepatoma cells, luciferase, 24 h; activation: stronger effect = higher value. The method in brief: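 Measured luciferase activity, read 30 min after One-Glo addition at room temperature, from human hepatoma cells bearing a dioxin response element–CYP1A2 promoter reporter and exposed to compound for 24 hr at 37 C.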

Assay [12] addresses Peroxisome proliferator-activated receptor alpha (Homo sapiens) (UniProt Q07869). The assay is described as follows: qHTS assay for small molecule agonists of the peroxisome proliferator-activated receptor alpha (PPARalpha) signaling pathway (AID 651778). Also: % of control where 0% means no effect. To be noted: PathHunter PPARalpha complementation, chemiluminescence, 6 h; max response: stronger effect = higher value. The method, boiled down:
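Cells plated at 2,000/well and held overnight at 37 C, 5% CO2, then compound added by pin tool for 6 hr; after PathHunter detection reagent and 60 min at room temperature, chemiluminescence from enzyme complementation was read.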

A short description of assay [13]: qHTS assay for small molecule agonists of the antioxidant response element (ARE) signaling pathway measured by Nrf2-dependant transcriptional activity (AID 720636; active = well fitted curve in the direction sought with a large enough effect in the repeat runs; an effect the other way counts as inactive or inconclusive;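 also: HepG2 cells with an ARE-driven luciferase reporter; % of control where 0% means no effect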). The method in brief: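 In HepG2 cells engineered with an Nrf2-responsive luciferase gene, ARE induction was quantified as luminescence after 16 hr compound treatment at 37 C.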
Assay [14] is described as follows: qHTS assay for small molecule agonists of the antioxidant response element (ARE) signaling pathway measured by Nrf2-dependant transcriptional activity - cell viability counter screen (AID 720653; active = well fitted curve in the direction sought with a large enough effect in the repeat runs; an effect the other way counts as inactive or inconclusive; also: % is scaled to controls: 0 for no effect and ±100 for the full control effect). To be noted: ARE-bla HepG2 viability, CellTiter-Glo ATP luminescence, 16 h; max response: stronger effect = lower value. The method, boiled down:
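ARE-bla HepG2 cells (2,000/well) rested 5 hrs at 37C/5% CO2, then exposed to compounds in DMSO for 16 hrs. Viability was read in the same wells as intracellular ATP by luminescence, 30 min at room temperature after reagent addition.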

The nature of assay [15]: qHTS assay for cell viability of HEK293 cells (AID 743288). Also: % is scaled to controls: 0 for no effect and ±100 for the full control effect; nearly all actives have a fitted effect of over 50% in size. The note with it: ATP luminescence (CellTiter-Glo), 18 h; max response: stronger effect = lower value. The method in brief: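 Environmental chemicals tested in qHTS format against parental HEK293 cells; 18 h treatment, 37 C; read-out ATP luminescence (CellTiter-Glo), 30 min RT development.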
Assay [16] is described as follows: qHTS assay for cell viability of the p53RE-bla HCT-116 cell line (AID 743292). Also: % is scaled to controls: 0 for no effect and ±100 for the full control effect; nearly all actives have a fitted effect of over 55% in size. The method in brief: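 Intracellular ATP of p53RE-bla HCT-116 cells measured by luciferase luminescence following 16 h compound incubation at 37 C; DMSO-only wells served as vehicle controls.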
Assay [17] addresses Nuclear receptor subfamily 1 group I member 2 (Rattus norvegicus) (UniProt Q9R1A7). The assay is described as follows: qHTS assay for small molecule activators of the rat pregnane X receptor (rPXR) signaling pathway (AID 651751; call rule not given here; also: 0% is about no effect). To be noted: rPXR reporter cells, luciferase (One-Glo), 24 h.
In assay [18] the target is Estrogen receptor (Homo sapiens) (UniProt P03372). Put plainly: qHTS assay for small molecule agonists of estrogen receptor alpha signaling (AID 588514; calls by dose curve;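 also: 0% = vehicle only and 100% = reference agonist; nearly all actives have a fitted effect of over 70% in size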). The method, boiled down:
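ER-alpha-UAS-bla GripTite HEK 293 cells in medium with 2% charcoal/dextran-treated FBS were treated with compound titrations at 37 C for 18 hrs; beta-lactamase reporter read by CCF4 fluorescence after 2 hrs at RT.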

Assay [19] deals with Thyroid hormone receptor beta (Homo sapiens) (UniProt P10828). Put plainly: qHTS assay for small molecule antagonists of thyroid hormone receptor beta signaling (AID 588547; active = well fitted inhibition curve with a large enough effect in the signal ratio, with a control signal flat, not every such curve was filed as active; the % refers to the signal ratio;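 also: cells stimulated with 0.4 nM T3 agonist during compound exposure; series mostly up to about 77 µM; % is scaled to controls: 0 for no effect and ±100 for the full control effect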). The note with it: TR-UAS-bla HEK293, beta-lactamase ratio, antagonist mode, 18 h. The method, boiled down:
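TR-UAS-bla GripTite HEK293 cells in 2% charcoal/dextran FBS medium were preincubated 4 h at 37 C, given compound (0.59 nM to 92 uM) plus 0.4 nM T3 (final) for 18 h, then CCF4 for 2 h at RT; Hill fit gave IC50.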

Assay [20] addresses Vitamin D3 receptor (Homo sapiens) (UniProt P11473). Put plainly: qHTS assay for small molecule antagonists of vitamin D receptor signaling (AID 588541; calls by dose curve). The method in brief:
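VDR-UAS-bla HEK293T cells (2000/well, 2% charcoal-stripped FBS) were treated with titrated compounds plus 1-alpha,25-dihydroxyvitamin D3 (50 nM or 3 nM final) for 16 h at 37 C. CCF4 beta-lactamase fluorescence was read; Hill fits gave IC50.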

Inconclusive results are not listed. Calls of active or inactive are those of the source. Unless noted, calls follow the shape of the dose curve; as a rule, active = well fitted curve in the direction sought with a large enough effect; inconclusive = small, poorly fitted or top-dose-only effect, or another doubt; inactive = no such curve, though single readings can be large; an effect the other way counts as inactive or inconclusive.

Consider six molecules from PubChem BioAssay (NCATS).

Sequence of Vitamin D3 receptor (Homo sapiens) (P11473 whole entry, looked up): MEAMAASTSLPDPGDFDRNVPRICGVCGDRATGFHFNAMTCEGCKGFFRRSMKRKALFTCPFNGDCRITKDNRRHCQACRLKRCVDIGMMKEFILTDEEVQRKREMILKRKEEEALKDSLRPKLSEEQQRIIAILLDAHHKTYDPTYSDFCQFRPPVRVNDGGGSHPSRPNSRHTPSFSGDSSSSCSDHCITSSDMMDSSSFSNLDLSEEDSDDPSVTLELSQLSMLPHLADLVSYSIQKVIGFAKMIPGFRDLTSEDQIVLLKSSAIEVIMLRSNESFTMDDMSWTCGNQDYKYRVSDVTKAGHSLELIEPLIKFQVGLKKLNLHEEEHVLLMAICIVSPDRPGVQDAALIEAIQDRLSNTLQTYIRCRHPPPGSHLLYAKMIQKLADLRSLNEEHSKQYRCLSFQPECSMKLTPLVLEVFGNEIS
Sequence of Peroxisome proliferator-activated receptor alpha (Homo sapiens) (Q07869 whole entry, looked up): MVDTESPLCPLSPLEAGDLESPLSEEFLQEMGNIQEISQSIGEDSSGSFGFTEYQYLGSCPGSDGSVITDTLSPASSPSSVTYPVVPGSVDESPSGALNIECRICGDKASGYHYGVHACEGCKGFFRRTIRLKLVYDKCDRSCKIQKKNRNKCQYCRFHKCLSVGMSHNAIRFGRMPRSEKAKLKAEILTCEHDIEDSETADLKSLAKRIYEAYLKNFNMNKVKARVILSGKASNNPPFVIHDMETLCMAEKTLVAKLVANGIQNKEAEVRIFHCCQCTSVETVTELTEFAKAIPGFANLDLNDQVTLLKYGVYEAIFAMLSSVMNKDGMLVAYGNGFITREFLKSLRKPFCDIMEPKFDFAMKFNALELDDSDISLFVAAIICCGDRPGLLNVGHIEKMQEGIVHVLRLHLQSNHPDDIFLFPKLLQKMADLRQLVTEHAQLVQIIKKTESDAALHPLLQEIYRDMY
Sequence of Retinoic acid receptor RXR-alpha (Homo sapiens) (P19793 whole entry, looked up): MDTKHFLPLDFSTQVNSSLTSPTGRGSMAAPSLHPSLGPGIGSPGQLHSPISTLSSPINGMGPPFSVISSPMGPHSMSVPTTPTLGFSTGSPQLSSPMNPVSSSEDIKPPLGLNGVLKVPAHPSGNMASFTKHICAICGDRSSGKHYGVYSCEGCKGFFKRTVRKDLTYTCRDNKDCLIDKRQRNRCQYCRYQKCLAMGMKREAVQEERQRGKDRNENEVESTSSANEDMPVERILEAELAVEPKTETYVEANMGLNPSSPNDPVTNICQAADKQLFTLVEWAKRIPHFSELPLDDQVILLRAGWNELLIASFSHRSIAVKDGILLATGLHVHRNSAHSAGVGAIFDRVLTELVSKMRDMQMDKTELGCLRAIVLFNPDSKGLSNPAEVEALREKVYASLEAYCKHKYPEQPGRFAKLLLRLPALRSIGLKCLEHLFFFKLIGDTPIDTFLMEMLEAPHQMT
Sequence of Peroxisome proliferator-activated receptor delta (Homo sapiens) (Q03181 whole entry, looked up): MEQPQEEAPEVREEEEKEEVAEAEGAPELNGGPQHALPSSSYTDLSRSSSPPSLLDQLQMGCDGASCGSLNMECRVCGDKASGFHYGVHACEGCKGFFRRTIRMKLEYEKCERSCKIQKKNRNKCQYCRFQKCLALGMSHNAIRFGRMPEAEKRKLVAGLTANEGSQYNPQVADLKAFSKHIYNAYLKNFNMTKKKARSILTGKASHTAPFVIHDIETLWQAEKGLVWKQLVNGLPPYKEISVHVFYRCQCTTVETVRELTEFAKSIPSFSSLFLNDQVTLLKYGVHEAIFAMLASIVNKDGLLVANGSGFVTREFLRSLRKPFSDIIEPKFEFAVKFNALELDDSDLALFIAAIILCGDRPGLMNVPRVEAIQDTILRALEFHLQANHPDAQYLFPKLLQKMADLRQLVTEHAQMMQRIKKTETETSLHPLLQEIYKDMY
Sequence of Nuclear receptor subfamily 1 group I member 2 (Rattus norvegicus) (Q9R1A7 whole entry, looked up): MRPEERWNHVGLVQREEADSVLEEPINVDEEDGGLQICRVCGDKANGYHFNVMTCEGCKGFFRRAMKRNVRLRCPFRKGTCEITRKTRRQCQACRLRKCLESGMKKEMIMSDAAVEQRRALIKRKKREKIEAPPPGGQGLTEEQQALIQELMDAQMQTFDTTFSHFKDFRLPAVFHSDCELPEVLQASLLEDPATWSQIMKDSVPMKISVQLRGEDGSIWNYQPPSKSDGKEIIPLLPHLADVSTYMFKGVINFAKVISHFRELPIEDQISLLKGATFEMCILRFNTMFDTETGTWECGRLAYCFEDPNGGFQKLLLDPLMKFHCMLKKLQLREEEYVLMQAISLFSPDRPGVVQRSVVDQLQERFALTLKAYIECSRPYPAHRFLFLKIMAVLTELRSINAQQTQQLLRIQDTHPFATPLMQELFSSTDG
Sequence of Estrogen receptor (Homo sapiens) (P03372 whole entry, looked up): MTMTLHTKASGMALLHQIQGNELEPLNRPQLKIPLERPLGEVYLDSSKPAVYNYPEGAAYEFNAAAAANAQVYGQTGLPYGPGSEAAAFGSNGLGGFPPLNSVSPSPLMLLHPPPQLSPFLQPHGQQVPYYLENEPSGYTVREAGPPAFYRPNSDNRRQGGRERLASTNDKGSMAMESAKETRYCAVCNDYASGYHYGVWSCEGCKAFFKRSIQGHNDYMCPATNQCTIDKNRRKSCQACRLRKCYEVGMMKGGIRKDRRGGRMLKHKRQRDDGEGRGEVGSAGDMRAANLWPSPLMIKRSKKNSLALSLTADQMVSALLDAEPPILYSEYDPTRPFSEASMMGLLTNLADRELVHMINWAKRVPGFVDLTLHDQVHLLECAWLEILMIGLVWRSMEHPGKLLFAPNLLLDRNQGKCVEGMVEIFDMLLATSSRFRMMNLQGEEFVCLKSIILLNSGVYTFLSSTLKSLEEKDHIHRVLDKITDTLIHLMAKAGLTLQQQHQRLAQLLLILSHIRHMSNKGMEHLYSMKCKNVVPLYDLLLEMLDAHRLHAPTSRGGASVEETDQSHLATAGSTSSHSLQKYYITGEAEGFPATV
Sequence of Glucocorticoid receptor (Homo sapiens) (P04150 whole entry, looked up): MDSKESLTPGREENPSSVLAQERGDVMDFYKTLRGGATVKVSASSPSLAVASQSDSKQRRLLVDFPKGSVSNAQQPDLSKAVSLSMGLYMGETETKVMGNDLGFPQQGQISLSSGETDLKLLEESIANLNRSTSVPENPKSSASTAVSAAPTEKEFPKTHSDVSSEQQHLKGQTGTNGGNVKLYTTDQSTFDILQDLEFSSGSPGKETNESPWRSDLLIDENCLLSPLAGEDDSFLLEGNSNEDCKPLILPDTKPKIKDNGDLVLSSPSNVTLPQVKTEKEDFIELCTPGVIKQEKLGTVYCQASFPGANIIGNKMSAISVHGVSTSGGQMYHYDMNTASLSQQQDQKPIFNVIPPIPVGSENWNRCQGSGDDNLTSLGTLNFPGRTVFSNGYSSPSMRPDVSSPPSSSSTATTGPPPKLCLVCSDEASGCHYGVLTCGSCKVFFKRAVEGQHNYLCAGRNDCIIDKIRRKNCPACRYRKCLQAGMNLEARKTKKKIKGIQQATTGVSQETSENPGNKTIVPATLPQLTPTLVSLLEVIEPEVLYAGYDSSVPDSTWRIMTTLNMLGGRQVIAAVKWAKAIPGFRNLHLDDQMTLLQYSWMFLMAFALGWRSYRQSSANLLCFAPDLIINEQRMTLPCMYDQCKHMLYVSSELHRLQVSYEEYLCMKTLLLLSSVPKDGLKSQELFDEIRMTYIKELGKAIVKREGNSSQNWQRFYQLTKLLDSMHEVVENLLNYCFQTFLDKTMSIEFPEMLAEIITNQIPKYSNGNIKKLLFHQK

On to `O=C1C=CC(=O)c2ccccc21`, for which the Potency entry in assay [1], in assay [4], in assay [5], in assay [6], in assay [13] and in assay [16] was “inactive” throughout. Further, in assay [2], the outcome was inactive. Further, the max response is -18.7% in assay [3]; -1.96% in assay [7]; -12.9% (inactive) in assay [8]; -1.22% (inactive) in assay [12]; -8.11% (inactive) in assay [14]; -3.96% (inactive) in assay [15]. In addition, the max response in [17] was 2.78% (inactive). For the same molecule, the activation is -3.99% (inactive) in [9] and -1.33% (inactive) in [10]. The Potency in assay [11] is 15.8 µM (active).

For the molecule `N#CN=C1SCCN1Cc1ccc(Cl)nc1`, the Potency result in assay [18], in assay [4], in assay [5], in assay [6], in [13] and in assay [16] was “inactive” each time. Besides, the molecule was classed as inactive in assay [2]. Also, the max response is 8.04% in assay [3]; -7.22% in assay [7]; -3.64% (inactive) in [8]; -1.13% (inactive) in assay [12]; -4.44% (inactive) in [14]; 1.43% (inactive) in assay [15]. In addition, the max response in [17] is 2.62% (inactive). Moreover, the activity change % (negative = inhibition) in assay [19] is -1.19% (inactive). Moreover, the activation is 1.82% (inactive) in assay [9], -0.492% (inactive) in assay [10] and 1.96% (inactive) in assay [11].

Take `COC(=O)c1c(C(F)F)nc(C(F)(F)F)c(C2=NCCS2)c1CC(C)C`: the outcome in [2] was inactive. In addition, the max response in assay [3] is -95%; in [7] it was -11.1%; in assay [8] it was -17.3% (inactive); in assay [12] it was -1.35% (inactive); in [14], 1.66% (inactive); in assay [15], -8.01% (inactive). Also, the Potency entry in [4], in assay [20], in assay [6], in assay [13] and in [16] was “inactive” each time. Besides, in [19], the activity change % (negative = inhibition) was -8.88% (inactive). The activation was 6.04% (inactive) in [9], -2.57% (inactive) in assay [10] and 2.1% (inactive) in [11].

As to `ClCc1ccccc1Cl`, the Potency entry in [1], in assay [20], in assay [5], in assay [6], in assay [13] and in [16] was “inactive” each time. The max response in [7] was -6.52%; in [12], 1.31% (inactive); in assay [14] it was -2.98% (inactive); in assay [15], -1.39% (inactive); in assay [17], -0.702% (inactive). In addition, in assay [19], the activity change % (negative = inhibition) is -5.68% (inactive). In [11], the activation was 0.685% (inactive).

Turning to `C[N+]1(C)CCCCC1`, the max response in assay [3] was -14.2%; in [7], -2.65%; in assay [8] it was 0.987% (inactive); in assay [12] it was -0.937% (inactive); in assay [14], 4.82% (inactive); in [15] it was -11.8% (inactive). Moreover, the max response in [17] was 3.55% (inactive). In addition, the Potency result in assay [4], in [20], in [5], in [6], in [13] and in [16] was “inactive” in each case. Also, the activity change % (negative = inhibition) in [19] is 2.54% (inactive). For the same molecule, the activation was 0.854% (inactive) in [9], 0.391% (inactive) in assay [10] and 0.858% (inactive) in assay [11].

On to `CC1(C)CON(Cc2ccccc2Cl)C1=O`, for which the Potency entry in assay [18], in [4], in assay [20], in [5], in [6] and in [16] was “inactive” in each case. Moreover, the molecule was classed as inactive in [2]. Moreover, the max response in assay [3] is 23.3%; in assay [7], -9.42%; in assay [8], -4.63% (inactive); in assay [12], 0.0347% (inactive); in [14], -9.67% (inactive); in [15], -8.49% (inactive). The max response in assay [17] was 13.2% (inactive). Further, in assay [19], the activity change % (negative = inhibition) was 0.368% (inactive). Further, the activation in assay [9] was -1.76% (inactive); in [10], 0.414% (inactive).
